# Results: the supplement of paper PMC10338343
# ± gives the standard deviation.
# System: MILI (PIWIL2) piRISC loaded with L1MC piRNA (26 nt)
# Test: pre-steady-state target cleavage rate (min^-1); guide: L1MC piRNA 5'p-UAACUAAAUACUAUGCAAGCUGUAGG; MIWI and MILI are mouse PIWI proteins and EfPiwi is from a freshwater sponge; tags in brackets are library labels; higher = faster piRNA-guided slicing of the target
# Method in brief: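 In this Cleave-'n-Seq assay, uncleaved targets were sequenced and normalised to depth and to weakly complementary targets. They came from a transcribed, DNA-blocked target RNA library […] mixed with 1 nM active affinity-purified piRISC carrying one synthetic guide, with or without 500 nM GTSF1 partner protein, in HEPES–potassium acetate buffer at 33 °C for 0–8 or 0–960 min. After three trials were pooled and k3 was capped at 0.0001 min^-1, the pre-steady-state cleavage rate was obtained from a burst-and-steady-state fit.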
# [1] = auxiliary factor: 500 nM mouse GTSF1
# [2] = auxiliary factor: none (no GTSF1)
# 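Further: 1 nM active piRISC with 0.1 nM target library at 33 °C single turnover.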
Sequence,pre-steady-state target cleavage rate [1],pre-steady-state target cleavage rate [2]
UCCUGGAUGUCCUUGCUAAGUAUUUAGUUA,0.00944 ± 0.0051,–
UCCUGGAUCACCUUGCAUAGUAUUUACUUA,0.0587 ± 0.017,–
UCCUGGAUGUGCUUGCAAAGUAUUUAGAAA,0.0118 ± 0.0048,–
UCCUGGAUGUCGAACGUAUGUAUUUAGUAUA,< 0.0001,–
UCCUGGUACACCUUGCAUAGUAUAUAGUUA,0.311 ± 0.059,–
UCCUCCUACAGCUUGCUAUGUAUUUACAAA,0.00653 ± 0.0036,–
UCCUGGUACAGCUUGCUUAGUAUUUUCAAA,0.0244 ± 0.0078,–
UCCUGGAUGUCGUUGCAUAGUAUUAUGUUA,0.156 ± 0.045,–
UCCUGGAUGUCGAACGAUAGUGUUUAGUUA,–,< 0.0001
UCCUGGAUGUGCUUGCAUAGUAUUUACUUA,0.0325 ± 0.0094,–
UCCUGGAUCACCUUGCAUAGAAUUUAGUUA,0.017 ± 0.0097,–
UCCUGGAUGUCGUUGCAUAGUAUUUAGAUUA,0.0205 ± 0.0091,–
UCCUCCUACAGCUUCCAUAGUAAUUAGUUA,0.0149 ± 0.0069,–
UCCUGCUACAGCUUGCAUUCUAUUUUCAAA,0.0184 ± 0.0078,–
UCCUCCUACAGCUUGCAAUCUAUUUACAAA,0.0157 ± 0.0069,–
UCCUGGUACAGCUUGGUAAGUAUUUAGAAA,0.0185 ± 0.0092,–
UCCUGGAUGUCCUUGCAUUCUAUUUAGUUA,0.00856 ± 0.0043,–
UCCUGGAUGUCCUUGCAUAGUAUUUACAAA,0.0869 ± 0.025,–
UCCUGGAUGUCCUACCAUAGUAUUUAGUUA,0.0632 ± 0.015,–
UCCUGGAUGUCGAACCAUAGUAAUUUGUUA,–,< 0.0001

Sequence,pre-steady-state target cleavage rate [1],pre-steady-state target cleavage rate [2]
UCCUGGAUGUCCUUGCAUUGUAUUUAGAUA,0.0401 ± 0.011,–
UCCUGGAUGACCUUGCAUAGUAUUUUGUUA,0.0852 ± 0.023,–
UCCUGGAACACGUUGCAUAGUAUUUAGAAA,0.187 ± 0.034,–
UCCUGGAUGUGCUUGCAUAGUAUAAUGUUA,0.081 ± 0.022,–
UCCUGGAUGUCGAACGAUAGUUAUUUAGUUA,–,< 0.0001
UCCUGCUACAGCUUGCAUACUAUAUAGUUA,0.0515 ± 0.015,–
UCCUGGAUGUCGAACGAUAGUAUUUAAGUUA,–,< 0.0001
UCCUGGAUGUCGAACGUUACUUUUUAGUUA,–,< 0.0001
UCCUGGAUGUCGAACGUGAGUAUUUAGUUA,–,< 0.0001
UCCUGGAUGAGCUUGCAUAGAAUUUAGUUA,0.0653 ± 0.017,–
UCCUCCUACAGCAAGCAUAGUAUUUUCAAA,0.111 ± 0.025,–
UCCUGGAACAGCUUGCAUAGUAUUUUGUAA,0.0402 ± 0.012,–
UCCUGGAACAGCUUGCAUAGUAUUUAGGUA,0.0622 ± 0.017,–
UCCUGGUACACGUUGCAUAGUAUUUAGUAA,0.166 ± 0.038,–
UCCUGGAUGUCGAUGACAUAGUAUUUAGUUA,0.015 ± 0.0059,–
UCCUGGAUGUCGAACGUAAGUAAUUUGUUA,–,< 0.0001
UCCUGGAUGUCCAUGCAAAGUAUUUAGUUA,0.0101 ± 0.0043,–
UCCUGGAUGAGCUUGCAUAGAAUUUUGUUA,0.0139 ± 0.0063,–
UCCUGGAUCAGCUUGCAUAGUAUUUUCUUA,0.0452 ± 0.013,–
UCCUGGUACAGCUUGCAUACAAUUUAGUUA,–,0.00451 ± 0.0027

Sequence,pre-steady-state target cleavage rate [1],pre-steady-state target cleavage rate [2]
UCCUGGAUGUCGAACGUAUCUAAUUUAGUUA,–,< 0.0001
UCCUGGAUCAGCUUGCAUAGUUUUUACAAA,0.012 ± 0.0052,–
UCCUGGAUGUCCUAGGAUAGUAUUUAGUUA,0.0104 ± 0.0042,–
UCCUGGAACUCCUUGCAUAGUAUUUACAAA,0.241 ± 0.061,–
UCCUGGAUGAGCUUGCAUACUAUUUUGUUA,0.0073 ± 0.005,–
UCCUGGUACAGCUUGCAUAGUAAAAACAAA,0.0104 ± 0.0051,–
UCCUGGAUGUGCAACCAUAGUAUUUAGUUA,0.0128 ± 0.0042,–
UCCUGGAACAGCUUGCUUAGUAUUUACAAA,0.105 ± 0.026,–
UCCUGGAACAGCUUGCAUAGAUUUUACAAA,0.00713 ± 0.0045,–
UCCUGGAUGUGCUACCAUAGUAUUUAGUAA,0.0454 ± 0.011,–
UCCUGGAUCAGCUUGCAUAGUAUUUUGUAA,0.0574 ± 0.016,–
UCCUGCUAGUCCUUGCAUAGUAUUUAGUAA,0.0749 ± 0.018,–
UCCUGCUACAGCUUGCUAAGUAUUUAGAAA,0.0738 ± 0.017,–
UCCUGGAUGAGCUUGCAAAGUAAUUAGUUA,0.0348 ± 0.0091,–
UCCUGGAUGAGCUUGCAUAGUAUUUUCUUA,0.0122 ± 0.0069,–
UCCUGGAACACCUUGCAUAGUAUUUACUUA,0.0546 ± 0.018,–
UCCUGGAUGAGCUUGCAUAGUAAUAAGUUA,0.202 ± 0.045,–
UCCUCCUACAGCUUGCUAUGUAUUUAGUAA,0.021 ± 0.0069,–
UCCUGGAUGACCUUGCAUAGUAUUUACAAA,0.114 ± 0.033,–
UCCUGGAUGUCGAACGUUAGUAUAUAGUUA,–,< 0.0001
